From PubChem BioAssay (Tox21)
Values joined by “and” are separate entries in the source; they are usually repeats but may differ in a detail not shown here. Equal values may be shown once. Records with an inconclusive call do not appear. A call without a number means that no potency is given here. Some structures have more than one record in an assay (separate samples or runs), and their calls can disagree. Active and inactive are the calls of the source. Unless noted, calls come from the whole dose curve; as a rule, active = well fitted curve in the direction sought with a large enough effect in the repeat runs; inconclusive = weak or mixed curves; inactive = no such curve, though single readings can be large; an effect the other way counts as inactive or inconclusive.

Tests used:
[1] = biological target: Thyrotropin-releasing hormone receptor (Homo sapiens) (UniProt P34981); experiment: qHTS assay to identify small molecule agonists of the thyrotropin-releasing hormone receptor (TRHR) signaling pathway (AID 1346891; calls by dose curve;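 note: HEK293 cells expressing TRHR with calcium dye readout; series mostly up to about 58 µM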)
How it was run: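 HEK293/TRHR cells, 1500 per well, 18 h 37 °C; Ca dye 2 h 37 °C; pin-tool compound addition (agonist mode); kinetic fluorescence 3 min, 1 s reads; 15 concentrations, triplicate.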

[2] = Human pregnane X receptor (PXR) small molecule agonists, qHTS cell viability counter screen (AID 1346977); note: nearly all actives have a fitted effect of over 50% in size; note: potency is the fitted concentration of half-maximal effect
How it was run: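 Fluorescence read-out (CellTiter-Fluor) of viability in PXR-Luc HepG2 cells, multiplexed with the luciferase agonist read. Compounds in DMSO added after 5hr plating; 24hr total exposure at 37C, 5% CO2.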

[3] = Caspase-3/7 induction in HepG2 cells by small molecules, qHTS assay (AID 1346978); note: nearly all actives have a fitted effect of over 15% in size; note: potency is the fitted concentration of half-maximal effect
How it was run: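 Wild-type HepG2 cells, 2,000/well, settled 5 hr at 37 C and 5% CO2, then compound-treated for 17 hr; caspase-3/7 activity read by luminescent Caspase-Glo 3/7 after 30 min at room temperature.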

[4] = Caspase-3/7 induction in CHO-K1 cells by small molecules, qHTS cell viability counter screen (AID 1346979); note: nearly all actives have a fitted effect of over 35% in size; note: potency is the fitted concentration of half-maximal effect
How it was run: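 CHO-K1 wt, 1,500 cells/well; 5hr pre-incubation 37C/5% CO2; compound pin transfer (DMSO); 16hr exposure; CellTiter-Fluor added, 1hr, fluorescence read.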

[5] = Caspase-3/7 induction in CHO-K1 cells by small molecules, qHTS assay (AID 1346980); note: nearly all actives have a fitted effect of over 15% in size; note: potency is the fitted concentration of half-maximal effect
How it was run: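 Wild-type CHO-K1 cells exposed to compounds for 17hr at 37 C, 5% CO2. Caspase-3/7 activity then measured by Caspase-Glo 3/7 luminescence after 30min at room temperature.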

[6] = Caspase-3/7 induction in HepG2 cells by small molecules, qHTS cell viability counter screen (AID 1346981); note: nearly all actives have a fitted effect of over 30% in size; note: potency is the fitted concentration of half-maximal effect
How it was run: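 After a 5-hr attachment period at 37 C and 5% CO2, wild-type HepG2 cells received compounds in DMSO. Sixteen hours later CellTiter-Fluor was dispensed and the fluorescent signal quantified after a further hour.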

[7] = biological target: Nuclear receptor subfamily 1 group I member 2 (Homo sapiens) (UniProt O75469); experiment: Human pregnane X receptor (PXR) small molecule agonists, qHTS assay (AID 1346982); note: nearly all actives have a fitted effect of over 35% in size; note: potency is the fitted concentration of half-maximal effect
How it was run: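 Tox21 qHTS; PXR-Luc HepG2; compounds pinned from DMSO; 24 hr, 37 C; ONE-Glo luciferase detection, 30 min room temperature.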

[8] = biological target: Nuclear receptor subfamily 1 group I member 2 (Rattus norvegicus) (UniProt Q9R1A7); experiment: Rat pregnane X receptor (rPXR) activation by small molecules, qHTS assay (AID 1346983); details: rPXR luciferase reporter cells, One-Glo luminescence, 24 h; max activation: stronger effect = higher value; note: nearly all actives have a fitted effect of over 20% in size; note: potency is the fitted concentration of half-maximal effect
How it was run: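 Cell-based rPXR activation assay: rPXR cells, 2,000 per well, rested 5hr at 37 C, then exposed to compounds in DMSO for 24 hr at 37 C. Luciferase activity read by One-Glo luminescence after 30 min at room temperature.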

[9] = biological target: Nuclear receptor subfamily 1 group I member 2 (Homo sapiens) (UniProt O75469); experiment: CYP3A4 induction through human pregnane X receptor (PXR) by small molecules, qHTS assay (AID 1346984); note: nearly all actives have a fitted effect of over 40% in size
How it was run: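 Cells (DPX-2; HepG2 with PXR element plus CYP3A4-promoter luciferase) settled 5hr, then were treated 24hr at 37C. A 3hr, 3uM-final Luciferin-IPA step preceded luminescence measurement with One-Glo.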

[10] = biological target: Nuclear receptor subfamily 1 group I member 2 (Homo sapiens) (UniProt O75469); experiment: Human pregnane X receptor (PXR) activation by small molecules, qHTS assay (AID 1346985); note: nearly all actives have a fitted effect of over 40% in size
How it was run: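 DPX-2 cells (HepG2 co-transfected with a PXR response element and a CYP3A4-promoter luciferase construct) were seeded at 2,000 per well, rested 5 hr at 37C, then exposed to DMSO-dissolved compounds for 24 hr. Activation was read as luciferase luminescence.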

Chain of Thyrotropin-releasing hormone receptor (Homo sapiens) (P34981 whole entry, looked up): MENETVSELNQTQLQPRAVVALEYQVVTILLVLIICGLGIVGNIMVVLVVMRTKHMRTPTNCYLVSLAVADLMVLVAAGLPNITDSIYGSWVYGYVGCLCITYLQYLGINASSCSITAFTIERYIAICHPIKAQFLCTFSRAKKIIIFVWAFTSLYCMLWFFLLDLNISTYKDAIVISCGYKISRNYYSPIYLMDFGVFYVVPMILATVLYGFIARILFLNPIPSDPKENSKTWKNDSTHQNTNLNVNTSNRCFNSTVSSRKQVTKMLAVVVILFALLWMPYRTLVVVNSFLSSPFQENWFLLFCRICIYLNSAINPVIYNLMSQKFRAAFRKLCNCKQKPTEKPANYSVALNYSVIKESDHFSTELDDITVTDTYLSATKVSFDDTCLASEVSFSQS
Chain of Nuclear receptor subfamily 1 group I member 2 (Homo sapiens) (O75469 whole entry, looked up): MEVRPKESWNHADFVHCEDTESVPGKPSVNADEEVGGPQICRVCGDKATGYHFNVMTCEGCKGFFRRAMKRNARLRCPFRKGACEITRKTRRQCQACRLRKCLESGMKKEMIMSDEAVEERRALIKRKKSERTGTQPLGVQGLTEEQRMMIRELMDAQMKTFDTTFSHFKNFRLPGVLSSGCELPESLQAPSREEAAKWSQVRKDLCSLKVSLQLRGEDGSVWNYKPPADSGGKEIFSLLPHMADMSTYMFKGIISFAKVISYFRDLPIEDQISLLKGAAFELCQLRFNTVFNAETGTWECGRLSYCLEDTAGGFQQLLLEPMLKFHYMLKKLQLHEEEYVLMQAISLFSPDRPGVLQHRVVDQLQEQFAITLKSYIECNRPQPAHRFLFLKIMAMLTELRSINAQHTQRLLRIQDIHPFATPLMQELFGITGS
Chain of Nuclear receptor subfamily 1 group I member 2 (Rattus norvegicus) (Q9R1A7 whole entry, looked up): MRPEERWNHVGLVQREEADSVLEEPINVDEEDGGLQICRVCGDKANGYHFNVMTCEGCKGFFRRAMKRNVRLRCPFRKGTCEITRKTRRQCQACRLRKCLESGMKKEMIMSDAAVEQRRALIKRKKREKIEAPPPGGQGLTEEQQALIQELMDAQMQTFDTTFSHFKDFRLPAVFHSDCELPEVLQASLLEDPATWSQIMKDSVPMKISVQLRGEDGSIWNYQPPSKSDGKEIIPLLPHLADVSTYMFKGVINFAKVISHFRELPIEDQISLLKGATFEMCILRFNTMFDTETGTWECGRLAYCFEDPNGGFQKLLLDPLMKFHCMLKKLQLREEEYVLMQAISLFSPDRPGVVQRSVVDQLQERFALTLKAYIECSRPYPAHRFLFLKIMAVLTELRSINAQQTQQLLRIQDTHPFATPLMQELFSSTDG

Row | Compound | Potency [1] | Potency [2] | Potency [3] | Potency [4] | Potency [5] | Potency [6] | Potency [7] | max activation [8] | Potency [9] | Potency [10] | Potency [8]
1 | COc1c(Cl)c(Cl)c(Cl)c(Cl)c1Cl | inactive | inactive | inactive | inactive | inactive | inactive | inactive | – | – | – | –
2 | Cc1ccc2c(n1)Oc1ccc(C(C)C(=O)OCC(=O)N(C)C)cc1C2 (stereo unspecified) | inactive | inactive | inactive | inactive | inactive | inactive | 21.1 µM (active) and 11.9 µM (active) | – | – | – | –
3 | Brc1cc(Oc2cc(Br)c(Br)c(Br)c2Br)c(Br)c(Br)c1Br | inactive | inactive | inactive | inactive | inactive | inactive | 9.73 µM (active) | – | – | – | –
4 | CC(C)CC(C)(O)C#CC(C)(O)CC(C)C (stereo unspecified) | inactive | 31.6 µM (active) and inactive | inactive | – | 42.4 µM (active) and inactive | inactive | – | – | – | – | –
5 | Oc1ccc(O)cc1 | inactive | inactive | inactive | 43 µM (active) and 68.6 µM (active) | inactive | inactive | 54.2 µM (active) and inactive | – | – | – | –
6 | Nc1ncn([C@@H]2O[C@H](CO)[C@@H](O)[C@H]2O)c(=O)n1 | inactive | 3.06 µM (active) and 3.76 µM (active) | inactive | 2.17 µM (active) and 2.98 µM (active) | inactive | 1.72 µM (active) and 2.98 µM (active) | 4.33 µM (active) and 10.6 µM (active) | -11.1% (inactive) | inactive | inactive | –
7 | C/C=C/C(=O)O | inactive | inactive | inactive | inactive | inactive | inactive | inactive | – | – | – | –
8 | C=CC(C)(CCC=C(C)C)OC(C)=O (stereo unspecified) | inactive | inactive | inactive | inactive | inactive | inactive | inactive | – | – | – | –
9 | O=Cc1ccccc1O | inactive | inactive | inactive | – | inactive | inactive | inactive | – | – | – | –
10 | O=C(c1ccccc1)c1ccccc1O | inactive | inactive | inactive | inactive | inactive | inactive | inactive | – | – | – | –
11 | C[C@]12CC[C@H]3[C@@H](CCC4=CC(=O)CC[C@@]43C)[C@@H]1CC[C@@H]2C(=O)CO | inactive | inactive | inactive | inactive | inactive | inactive | 21.7 µM (active) and inactive | – | inactive | inactive | –
12 | Cc1ccc(C)c(O)c1C | inactive | inactive | inactive | inactive | inactive | inactive | inactive | – | – | – | –
13 | O=CCCCC=O | inactive | inactive | inactive | inactive | inactive | inactive | inactive | 4.17% (inactive) | inactive | inactive | –
14 | CCC(C)OC(=O)c1ccc(O)cc1 (stereo unspecified) | inactive | inactive | inactive | – | inactive | inactive | 69 µM (active) and 54.5 µM (active) | – | – | – | –
15 | C=C(C)C(=O)OCCOC(=O)C(=C)C | inactive | inactive | inactive | – | inactive | inactive | inactive | – | – | – | –
16 | CN1C(C(=O)Nc2ccccn2)=C(O)c2ccccc2S1(=O)=O | inactive | inactive | inactive | inactive | inactive | inactive | – | -2.52% (inactive) | inactive | inactive | –
17 | Cc1cccc([N+](=O)[O-])c1C | inactive | inactive | inactive | inactive | inactive | inactive | inactive | – | – | – | –
18 | c1ccc2c(c1)Oc1ccccc1S2 | inactive | inactive | inactive | inactive | inactive | inactive | inactive | – | – | – | –
19 | Cc1c(OCC(F)(F)F)ccnc1CS(=O)c1nc2ccccc2[nH]1 (stereo unspecified) | inactive | inactive | inactive | – | inactive | inactive | – | – | – | – | –
20 | O=P(O)(O)O | inactive | inactive | inactive | inactive | inactive | inactive | – | -4.8% (inactive) | – | – | –
21 | O=CCc1ccccc1 | inactive | inactive | inactive | inactive | inactive | inactive | inactive | – | – | – | –
22 | CC(CCC(=O)O)(c1ccc(O)cc1)c1ccc(O)cc1 | inactive | inactive | inactive | inactive | inactive | inactive | inactive | – | – | – | –
23 | Cc1[nH]c(=O)c(C#N)cc1-c1ccncc1 | inactive | inactive | inactive | inactive | inactive | inactive | 1.37 µM (active) | 1.02% (inactive) | inactive | inactive | –

Row | Compound | Potency [1] | Potency [2] | Potency [3] | Potency [4] | Potency [5] | Potency [6] | Potency [7] | max activation [8] | Potency [9] | Potency [10] | Potency [8]
24 | OC1CCCCCCCCCCC1 | inactive | inactive | inactive | inactive | inactive | inactive | 61.7 µM (active) and inactive | – | – | – | –
25 | O=C(COc1ccc(Cl)cc1)N1CCN(Cc2ccc3c(c2)OCO3)CC1 | inactive | inactive | inactive | inactive | inactive | inactive | 34.4 µM (active) and inactive | 0.0978% (inactive) | inactive | inactive | –
26 | CC(=O)c1ccccn1 | inactive | inactive | inactive | inactive | inactive | inactive | inactive | – | – | – | –
27 | CN(C)C(=N)N=C(N)N | inactive | inactive | inactive | inactive | inactive | inactive | – | -2.9% (inactive) | – | – | –
28 | C#C[C@]1(O)CC[C@H]2[C@@H]3CCC4=Cc5oncc5C[C@]4(C)[C@H]3CC[C@@]21C | inactive | inactive | inactive | 43.3 µM (active) and 26.6 µM (active) | inactive | inactive | 30.6 µM (active) and 29.8 µM (active) | – | inactive | inactive | 7.94 µM (active)
29 | COC(=O)CCC(=O)OC | inactive | inactive | inactive | inactive | inactive | inactive | 56 µM (active) and inactive | – | – | – | –
30 | c1cc(-c2ccncc2)ccn1 | inactive | inactive | inactive | inactive | inactive | inactive | inactive | – | – | – | –
31 | CC(C)OC=O | inactive | inactive | inactive | inactive | inactive | inactive | inactive | – | – | – | –
32 | CCC(C)c1ccccc1O (stereo unspecified) | inactive | inactive | inactive | inactive | inactive | inactive | inactive | – | – | – | –
33 | NNc1ccc(C(=O)O)cc1 | inactive | inactive | inactive | inactive | inactive | inactive | 43.9 nM (active) and 27.6 nM (active) | – | – | – | –
34 | CCCCC(CC)COCC1CO1 (stereo unspecified) | inactive | inactive | inactive | inactive | inactive | inactive | inactive | – | – | – | –
35 | COC(C)COC(C)COC(C)CO (stereo unspecified) | inactive | inactive | inactive | – | inactive | inactive | inactive | – | – | – | –
36 | CN(C)c1nc(N(C)C)nc(N(C)C)n1 | inactive | inactive | inactive | – | inactive | inactive | – | – | – | – | –
37 | CC(=O)C1(C)CC2=C(CCCC2(C)C)CC1C (stereo unspecified) | inactive | inactive | inactive | inactive | inactive | inactive | inactive | – | – | – | –
38 | COc1ccc(C(=O)CC(=O)c2ccc(C(C)(C)C)cc2)cc1 | inactive | inactive | inactive | inactive | inactive | inactive | 65.8 µM (active) and inactive | -2.2% (inactive) | inactive | inactive | –
39 | O=C(/C=C/c1ccccc1)OCc1ccccc1 | inactive | inactive | inactive | inactive | inactive | inactive | inactive | -0.887% (inactive) | – | inactive | –
40 | CCCCc1oc2ccccc2c1C(=O)c1cc(I)c(OCCN(CC)CC)c(I)c1 | inactive | 43.6 µM (active) and 26.6 µM (active) | – | 48.9 µM (active) | inactive | 48.9 µM (active) | 3.09 µM (active) and 4.22 µM (active) | – | – | – | –
41 | c1ccc2cc(Nc3ccc(Nc4ccc5ccccc5c4)cc3)ccc2c1 | inactive | – | inactive | inactive | inactive | inactive | inactive | – | – | – | –
42 | CC(=O)CC/C=C(\C)CCC=C(C)C | inactive | – | inactive | – | inactive | inactive | inactive and 54.5 µM (active) | – | – | – | –
43 | CCCCCCCCCC(=O)OC | inactive | – | inactive | inactive | inactive | inactive | 47.7 µM (active) and inactive | – | – | – | –
44 | O=C(OCc1ccccc1)c1ccccc1O | inactive | – | inactive | inactive | inactive | inactive | inactive | – | – | – | –
45 | Nc1ccccc1N | inactive | – | 2.22 µM (active) and 9.41 µM (active) | inactive and 47.2 µM (active) | inactive | 15 µM (active) | 1.76 µM (active) and 7.7 µM (active) | – | – | – | –
46 | O=C1c2cccc(O)c2C(=O)c2c(O)cccc21 | inactive | – | inactive | inactive | inactive | inactive | inactive | -1.61% (inactive) | inactive | inactive | –
